Data taken from PubChem BioAssay AID1053144 (Broad Institute, 2014).
In all, about 3,400 compounds went through this assay and about 160 (4.7%) were called active.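 How the source made its calls: active means fitted curve reaches 30% activation at a concentration no higher than the top valid tested dose, luminescence rising; inconclusive means no clear call, values can overlap the other calls; inactive means signal moving opposite to the expected increase, plus the rest.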 Only a sample is shown. Measured potencies and affinities stand elsewhere.

experiment: Wnt/beta-catenin signaling activators, dose response, cell-based, iPS-derived NPC, luciferase, Wnt3a, cherry-pick (AID 1053144); conditions: NPC TCF/LEF luciferase reporter, Wnt3a EC25, 24 h; series mostly up to 26 µM; activation: at the top concentration;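 further: Wnt3a stimulus is conditioned medium from Wnt3a-transfected mouse L cells at 5% in well; 0% = neutral control wells and 100% = CHIR-99021 positive control wells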

SMILES	activation
Fc1ccc(-c2nc3ccccc3[nH]2)cc1	13.1% (inactive)
CC(C)CSc1nnc2c(n1)[nH]c1ccccc12	3.64% (inactive)
O=C(/C=C(\Nc1ccccc1)c1ccccc1)c1ccccc1	-0.624% (inactive)
Cc1ccc(SCc2cn3cc(Cl)ccc3n2)cc1	7.16% (inactive)
c1ccc2oc(SCc3cn4ccsc4n3)nc2c1	10.8% (inactive)
O=C(CNC(=O)c1ccccc1F)c1ccccc1	0.87% (inactive)
O=C(CCN1CCN(c2ccccc2)CC1)Nc1ccc(OCc2ccccc2)cc1	1.26% (inactive)
Cc1ccnc(NC(=O)c2ccc(S(=O)(=O)N3CCC(C)CC3)cc2)c1	6.2% (inactive)
O=C(/C=C/c1ccc(OC2CSC2)cc1)c1ccccc1	2.74% (inactive)
CSc1ccc(/C=N/NC(=O)c2cc(O)cc(O)c2)cc1	15.1% (inactive)
N=c1c2c(ncn1CCCO)Oc1c(ccc3ccccc13)C2c1ccccc1 (stereo not drawn)	-1.09% (inactive)
COc1ccc(O)c(/C=N/N2CCCCC2)c1	10.5% (inactive)
COc1ccccc1CCc1nnc(CCC(=O)N(C)Cc2cccc3cnccc23)o1	7.69% (inactive)
C(=N\Nc1nc2ccccc2[nH]1)/c1cccc2cccnc12	-6.2% (inactive)
C=CCn1cc(/C=N/Nc2nc3ccccc3[nH]2)c2ccccc21	6.37% [at 6 µM] (inactive)
Cc1ccsc1/C=N/Nc1nc2ccccc2[nH]1	13.7% (inactive)
Cc1nn(-c2ccccc2)c(C)c1/C=N/Nc1nc2ccccc2[nH]1	20.5% (inactive)
C(=N\Nc1nc2ccccc2[nH]1)/c1ccc2c(c1)OCCO2	8.63% (inactive)
CC(/C=N/Nc1nc2ccccc2[nH]1)=C\c1ccccc1	6.18% (inactive)
C(=N\Nc1nc2ccccc2[nH]1)/c1cccs1	6.38% (inactive)
Clc1nc2ccccc2cc1/C=N/Nc1nc2ccccc2[nH]1	6.98% (inactive)

SMILES	activation
O=C(NCCc1ccccc1F)C(=O)Nc1nccs1	8.45% (inactive)
CSc1ccccc1OCc1cc(C(=O)N2CCCC(C)C2)no1 (stereo not drawn)	18.5% (inactive)
CCCC(=O)c1ccc(N2CCC(C)CC2)c(F)c1	8.52% (inactive)
COc1ccc(C(=O)Nc2nnc(SCC(=O)Nc3ccc(NC(C)=O)cc3)s2)c(OC)c1	12.3% (inactive)
Cc1ccc(NC(=O)c2ccc(F)cc2)nc1	15.3% (inactive)
CCOC(=O)c1cnc2c(-c3ccccc3)cnn2c1N	7.17% (inactive)
Cn1c(SCc2ccc(F)cc2)nnc1-c1ccccn1	13.4% (inactive)
COC(=O)c1c(-c2ccc(SC)cc2)sc2ccc(OC)cc12	7.8% (inactive)
O=C(O)c1cc(N/N=C/c2ccc(N3CCOCC3)cc2)ccc1Cl	-1.2% (inactive)
Cc1ccc(NC(=O)c2ccccn2)c(Br)c1	6.25% (inactive)
Cc1cnc(NC(=O)c2ccccn2)s1	-0.046% (inactive)
COc1ccc(NC(=O)Nc2ccc3oc(C)nc3c2)cc1	13% (inactive)
Fc1ccccc1-c1cc2ncccc2cn1	11.5% (inactive)
COc1cccc(C(=O)COC(=O)c2cccs2)c1	11.3% (inactive)
COc1ccc(C(=O)COC(=O)c2cccs2)cc1	8.71% (inactive)
CCn1c(COc2ccc(OC)cc2)nc2ccccc21	11.6% (inactive)
COc1ccccc1OCc1cc(C(=O)N2CCN(C)C(c3ccccc3)C2)no1 (stereo not drawn)	15.3% (inactive)
COc1cc(Cl)ccc1OCc1cc(C(=O)N(C)CC2CCCCO2)no1 (stereo not drawn)	8.88% (inactive)
Cc1ccccc1Nc1nc(N)c2ccccc2n1	3.57% (inactive)
Nc1nc(Nc2ccccc2)nc2ccccc12	2.38% (inactive)
CCOC(=O)c1oc2nc3c(cc2c1N)CCCC3	8.93% (inactive)

SMILES	activation
O=C(CSc1nnc(C2CC2)n1C1CC1)c1ccc(Br)s1	10.4% (inactive)
Oc1ccccc1-c1cc(-c2ccc(F)cc2)n[nH]1	19.7% (inactive)
Cc1ccccc1-c1cc(-c2ccccc2O)n[nH]1	20.9% (inactive)
COC(=O)c1cc(C)nc(Nc2nc(C(N)Cc3ccc(Cl)cc3)cs2)n1 (stereo not drawn)	-5.29% (inactive)
Cc1ccc(NC(=O)c2csc3c2CCCC3)cc1	8.16% (inactive)
CCOc1ccc(NC(=O)c2csc3c2CCCC3)cc1	12.5% (inactive)
CCOc1ccc(NC(=O)c2ccc3c(c2)N(C)CCS3)cc1	1.57% (inactive)
O=C(CSc1ccsc1[N+](=O)[O-])NCc1ccco1	10.5% (inactive)
CC(C)Nc1ncnc2c1cnn2-c1ccccc1	3.91% (inactive)
COc1ccccc1Nc1ncnc2c1cnn2-c1cccc(C)c1	6.78% (inactive)
Cc1ccc(OCC(=O)Nc2ccccc2F)cc1C	9.3% (inactive)
c1ccc2c(c1)oc1c(NCC3CCCO3)ncnc12 (stereo not drawn)	16.6% (inactive)
c1ccc(CNc2ncnc3c2oc2ccccc23)nc1	13.2% (inactive)
CCOC(=O)N/N=C\c1ccccc1OC/C=C/c1ccccc1	2.48% (inactive)
O=C(/C=C/Nc1cccc(O)c1)c1ccccc1	-2.82% (inactive)
COc1ccc(C(=O)Nc2ccccc2C(=O)NCc2ccco2)cc1OC	1.33% (inactive)
CC(=O)Nc1cccc(NC(=O)c2ccc(C)c([N+](=O)[O-])c2)c1	1.38% (inactive)
O=C(Nc1cccc([N+](=O)[O-])c1)c1ccc2c(c1)OCCO2	9.15% (inactive)
COc1ccc(-c2ccc(NC(=O)c3ccc(Br)o3)cc2)nn1	17% (inactive)
Cc1ccc(/C(=N/Nc2ncnc3ccccc23)C(=O)O)cc1	11.8% (inactive)
Cc1cccc(Nc2ncnc3ccccc23)c1	0.509% (inactive)
